Test results as given in PubChem BioAssay (NCI).
The panel holds about 83,000 compounds, 20% with a hit somewhere; the sample as a whole holds those more often.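 Compound tested at a single concentration for 48 hours in 96-well plates; a percent growth value below 10 was scored as active.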 Active and inactive are the calls of the source.

Assays:
Assay in all cases: NCI-60 one-dose screen, 48 h (100 = growth as untreated, 0 = no growth, -100 = all killed)
Details in all cases: 10 µM unless noted
RPMI-8226 leukemia = test system: RPMI-8226 leukemia
OVCAR-8 ovarian = test system: OVCAR-8 ovarian
OVCAR-5 ovarian = test system: OVCAR-5 ovarian
OVCAR-4 ovarian = test system: OVCAR-4 ovarian
IGROV1 ovarian = test system: IGROV1 ovarian
OVCAR-3 ovarian = test system: OVCAR-3 ovarian
HS 578T breast = test system: HS 578T breast
NCI/ADR-RES ovarian = test system: NCI/ADR-RES ovarian
T-47D breast = test system: T-47D breast
BT-549 breast = test system: BT-549 breast
MDA-MB-435 melanoma = test system: MDA-MB-435 melanoma
SW-620 colon = test system: SW-620 colon
MCF7 breast = test system: MCF7 breast
HCT-116 colon = test system: HCT-116 colon
HCC-2998 colon = test system: HCC-2998 colon
KM12 colon = test system: KM12 colon
SK-OV-3 ovarian = test system: SK-OV-3 ovarian

| SMILES | growth (RPMI-8226 leukemia) | growth (OVCAR-8 ovarian) | growth (OVCAR-5 ovarian) | growth (OVCAR-4 ovarian) | growth (IGROV1 ovarian) | growth (OVCAR-3 ovarian) | growth (HS 578T breast) | growth (NCI/ADR-RES ovarian) | growth (T-47D breast) | growth (BT-549 breast) | growth (MDA-MB-435 melanoma) | growth (SW-620 colon) | growth (MCF7 breast) | growth (HCT-116 colon) | growth (HCC-2998 colon) | growth (KM12 colon) | growth (SK-OV-3 ovarian) |
| --- | --- | --- | --- | --- | --- | --- | --- | --- | --- | --- | --- | --- | --- | --- | --- | --- | --- |
| COc1ccc(NC(=O)CSc2nc(C)c(C(C)=O)n2-c2ccc([N+](=O)[O-])cc2)cc1 | 102% (inactive) | 96.4% (inactive) | 89.8% (inactive) | 102% (inactive) | 95.8% (inactive) | 119% (inactive) | 94.9% (inactive) | 86% (inactive) | 87.8% (inactive) | 91.5% (inactive) | 93.2% (inactive) | 96.6% (inactive) | 93.9% (inactive) | 86.5% (inactive) | 105% (inactive) | 107% (inactive) |  |
| COc1cc(/C=C/C(=O)N2CCN(C(=O)c3cc(OC)c(OC)c(OC)c3)CC2)ccc1OCCCN1C(=O)c2cccc3cccc(c23)C1=O | 21.6% (inactive) | 50.6% (inactive) | 107% (inactive) | 77.9% (inactive) |  | 73.5% (inactive) | 38.6% (inactive) | 68.9% (inactive) | 61.9% (inactive) | 108% (inactive) | 95.6% (inactive) | 100% (inactive) | 90.4% (inactive) | 81.4% (inactive) | 99.7% (inactive) | 79.6% (inactive) | 121% (inactive) |
| O=C1Nc2ccc(F)cc2C12Nc1cc(Cl)ccc1S2 (stereo not drawn) | 32.9% (inactive) | 96.9% (inactive) | 121% (inactive) | 77.9% (inactive) |  | 82.8% (inactive) |  | 93.4% (inactive) | 40% (inactive) | 67.7% (inactive) | 97.5% (inactive) | 106% (inactive) | 60.3% (inactive) | 85.7% (inactive) | 99.5% (inactive) | 90.5% (inactive) | 83.8% (inactive) |
| O=c1[nH]c2ccccc2n1C1CCN(CCOc2ccccc2)CC1 | 41.5% (inactive) | 79% (inactive) | 104% (inactive) | 66.7% (inactive) |  | 65.4% (inactive) | 54.6% (inactive) | 94.1% (inactive) | 87.5% (inactive) | 90.3% (inactive) | 97.7% (inactive) | 103% (inactive) | 81.3% (inactive) | 84.7% (inactive) | 98.5% (inactive) | 96.9% (inactive) | 91.8% (inactive) |
| COc1cc(C2CC(c3cc(OC)c(OCCCOc4ccc(-n5c(/C=C/c6ccccc6)nc6ccccc6c5=O)cc4)c(OC)c3)=NO2)cc(OC)c1OC (stereo not drawn) | -9.38% (active) | 104% (inactive) | 105% (inactive) | 87% (inactive) |  | 118% (inactive) | 108% (inactive) | 107% (inactive) | 108% (inactive) | 118% (inactive) | 110% (inactive) | 104% (inactive) | 97.4% (inactive) | 106% (inactive) | 105% (inactive) | 122% (inactive) | 114% (inactive) |
| COc1ccc2c(c1)C(=O)/C(=C/c1cccc(OCC(=O)Nc3nc(C)c(C)s3)c1)O2 | -63.3% (active) | 4.69% (active) | -77.3% (active) | -66.7% (active) |  | -58.9% (active) | 5.38% (active) | -59% (active) | -6.43% (active) | -81.9% (active) | 15.3% (inactive) | -76.9% (active) | 40.5% (inactive) | -96.5% (active) |  | 9.4% (active) | 46.1% (inactive) |
| Cn1c(I)c(C#C[Si](C)(C)C)c(=O)n(C(=O)c2ccccc2)c1=O | -9.86% (active) | -20.6% (active) | 60.9% (inactive) | 39.5% (inactive) |  | 14.2% (inactive) | 41% (inactive) | 88.1% (inactive) | 17.8% (inactive) | 42.8% (inactive) | 53.9% (inactive) | -83.4% (active) | -18.9% (active) | -61.6% (active) | 0.121% (active) | 57.3% (inactive) | 101% (inactive) |
| COc1ccc(NC(=O)CSc2nc(C)c(C(C)=O)n2-c2ccc(Cl)cc2)cc1 | 97.3% (inactive) | 88.7% (inactive) | 98.6% (inactive) | 85.3% (inactive) | 95.1% (inactive) | 100% (inactive) | 90.4% (inactive) | 89.4% (inactive) | 80.5% (inactive) | 80.4% (inactive) | 89% (inactive) | 96.1% (inactive) | 92.9% (inactive) | 81.3% (inactive) | 90.3% (inactive) | 95.5% (inactive) |  |
| COc1cc(/C=N/Nc2ncc(-c3cc4cc5c(cc4o3)OCO5)s2)cc(OC)c1OC | 6.26% (active) | 30% (inactive) | 98.2% (inactive) | 68.7% (inactive) | 66.7% (inactive) | 67.2% (inactive) | 89.6% (inactive) | 26.3% (inactive) | 45.9% (inactive) | 15.2% (inactive) | 18.9% (inactive) | 55.4% (inactive) | 53.4% (inactive) | 28.5% (inactive) | 82.1% (inactive) | 23.5% (inactive) |  |
| COc1cccc2c1C(=O)c1c(O)c3c(c(O)c1C2=O)CC(O)(/C(C)=N/NC(=O)CCCCC(=O)N/N=C(\C)C1(O)Cc2c(O)c4c(c(O)c2C(OC2CC(N)C(O)C(C)O2)C1)C(=O)c1c(OC)cccc1C4=O)CC3OC1CC(N)C(O)C(C)O1 (stereo not drawn) | -66% [5 µM] (active) | 5% [5 µM] (active) | 7.09% [5 µM] (active) | -9.94% [5 µM] (active) |  | -37.2% [5 µM] (active) | -40.4% [5 µM] (active) | 75.6% [5 µM] (inactive) | -16.2% [5 µM] (active) | -21.6% [5 µM] (active) | -87.6% [5 µM] (active) | -32.3% [5 µM] (active) | 2.23% [5 µM] (active) | -3.01% [5 µM] (active) | -53.9% [5 µM] (active) | -21.6% [5 µM] (active) | -7% [5 µM] (active) |
| COC(=O)c1c2c(c[n+]([O-])c1C)C(=O)C=CC2=O | 57.6% (inactive) | 35.3% (inactive) | 118% (inactive) | -13.2% (active) | 2.42% (active) | -66.3% (active) |  | 97.1% (inactive) | -11.9% (active) | 71.4% (inactive) | -81.8% (active) | 0.106% (active) | -62% (active) | -9.77% (active) | 88.1% (inactive) | 98.7% (inactive) | 97% (inactive) |
| CCOC(=O)c1ccc(N2NC(=O)/C(=C/c3ccc([N+](=O)[O-])o3)C2=O)cc1 | 90.7% (inactive) | 97.9% (inactive) | 108% (inactive) | 110% (inactive) |  | 88.7% (inactive) | 113% (inactive) | 111% (inactive) | 109% (inactive) | 99.7% (inactive) | 109% (inactive) | 106% (inactive) | 89.4% (inactive) | 82.2% (inactive) | 103% (inactive) | 106% (inactive) | 117% (inactive) |
| O=C1Nc2ccccc2/C1=C/c1cn(C(=O)c2c(Cl)cccc2Cl)c2ccccc12 | 51.8% (inactive) | 52.3% (inactive) | 85% (inactive) | 50.4% (inactive) | 25.8% (inactive) | 43% (inactive) |  | 57.7% (inactive) | 47.7% (inactive) | 51.7% (inactive) | 85.7% (inactive) | 45.5% (inactive) | 22.9% (inactive) | 26.1% (inactive) |  | 54.8% (inactive) | 71.8% (inactive) |
| CC(C)CC(NC(=O)CN(Cc1ccccc1)S(C)(=O)=O)C(=O)O (stereo not drawn) | 102% (inactive) | 100% (inactive) | 94% (inactive) | 104% (inactive) |  | 96.6% (inactive) | 91.6% (inactive) | 98.9% (inactive) | 82% (inactive) | 118% (inactive) | 94.2% (inactive) | 108% (inactive) | 90.5% (inactive) | 100% (inactive) | 95% (inactive) | 98.6% (inactive) | 90.9% (inactive) |
| COc1ccc(N=C(c2ccccc2)C2C(=O)c3ccccc3C2=O)cc1 | 37.2% (inactive) | 83.3% (inactive) | 104% (inactive) | 77.3% (inactive) |  | 82.3% (inactive) | 86.9% (inactive) | 91.9% (inactive) | 78% (inactive) | 74.3% (inactive) | 58.6% (inactive) | 71.4% (inactive) | 84.6% (inactive) | 81.2% (inactive) | 112% (inactive) | 100% (inactive) | 108% (inactive) |
| CCOC(=O)c1csc(NC(=O)COc2cccc(/C=C3\Oc4cc(OC)ccc4C3=O)c2)n1 | 64.4% (inactive) | 74.2% (inactive) | 130% (inactive) | 90% (inactive) |  | 78.4% (inactive) | 91.3% (inactive) | 79.4% (inactive) | 68.9% (inactive) | 84.7% (inactive) | 90.5% (inactive) | 108% (inactive) | 81.1% (inactive) | 90.7% (inactive) |  | 83.9% (inactive) | 101% (inactive) |
| O=C(CCc1nnc(CN(c2ccccc2)c2ccccc2)o1)c1nc2ccccc2[nH]1 | 70.7% (inactive) | 88.3% (inactive) | 108% (inactive) | 82.9% (inactive) | 74.6% (inactive) | 95% (inactive) |  | 91.4% (inactive) | 74.4% (inactive) | 84.8% (inactive) | 94.3% (inactive) | 103% (inactive) | 76% (inactive) | 73.6% (inactive) | 90.3% (inactive) | 99.8% (inactive) | 96.2% (inactive) |
